Screening data: PubChem BioAssay, National Center for Advancing Translational Sciences (NCATS)
JMJD2E inh: inhibitors of human JMJD2E histone demethylase | B2RXH2 | JMJD2E catalytic domain, FDH-coupled NADH fluorescence (FDH is formaldehyde dehydrogenase) | Potency, µM (top dose mostly 57.1 µM), inactives show top-dose activity change, negative = inhibition, hits mostly inhibitors | 230,000 compounds, 1.6% hits;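 note: potency is the fitted concentration of half-maximal effect; 0% = wells with enzyme and -100% = buffer wells without enzyme; nearly all actives have a fitted effect of over 50% in size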
Target sequence (B2RXH2 1-337 limits assumed): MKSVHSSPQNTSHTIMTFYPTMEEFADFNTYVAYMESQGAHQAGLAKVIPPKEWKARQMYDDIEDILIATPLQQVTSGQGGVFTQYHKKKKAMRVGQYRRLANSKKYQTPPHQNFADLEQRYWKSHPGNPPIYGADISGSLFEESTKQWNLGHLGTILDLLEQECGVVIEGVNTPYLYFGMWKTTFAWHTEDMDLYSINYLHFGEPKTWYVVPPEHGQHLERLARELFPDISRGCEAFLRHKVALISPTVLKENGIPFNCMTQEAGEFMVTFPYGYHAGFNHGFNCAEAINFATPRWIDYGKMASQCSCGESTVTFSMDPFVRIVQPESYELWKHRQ
HPGD block: HPGD (human) dehydrogenase inhibition; P15428; purified HPGD, NADH fluorescence kinetic, PGE2 substrate; Potency, µM, without a hit: at the highest dose activity change, negative = inhibition, most hits filed as inhibitors; 150,000 compounds, 4.3% hits; AID 894; note: potency is the fitted concentration of half-maximal effect
Target sequence (P15428 whole entry, looked up): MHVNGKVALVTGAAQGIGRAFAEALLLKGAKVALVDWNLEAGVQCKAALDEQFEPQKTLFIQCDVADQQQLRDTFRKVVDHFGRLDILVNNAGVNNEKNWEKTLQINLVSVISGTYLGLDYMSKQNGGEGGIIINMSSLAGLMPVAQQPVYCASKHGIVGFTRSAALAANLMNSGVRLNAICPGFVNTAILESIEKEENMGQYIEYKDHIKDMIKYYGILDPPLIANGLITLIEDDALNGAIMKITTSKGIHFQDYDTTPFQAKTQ
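NADH formation kinetics: reaction with 30 uM PGE2 and 1 mM NAD+ (final), 20 nM enzyme, Tris-HCl pH 8 with Tween 20, after 15 min compound preincubation at room temperature. Fluorescence change, last versus first of five reads.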
PNC assembly inh: perinucleolar compartment assembly inhibition; PC3M PTB-GFP, PNC prevalence imaging, 16 h; stronger effect = lower value; activity change (PNC), negative = inhibition, % at 10 µM; 140,000 compounds, 3.1% hits;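 active = readout at or below -70, meaning at least 70% loss of cells showing the perinucleolar compartment, a nuclear body marking cancer cells; inconclusive = readout between -30 and a set limit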;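 note: plate controls were DMSO wells for no effect and camptothecin positive control wells for full effect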
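PC3M cells stably expressing PTB-GFP, 750–1000 cells/well, treated 16 h at 37 °C with compound (23 nl of library stock), in duplicate. After paraformaldehyde fixation and Hoechst stain, imaged at 20x; PNC prevalence scored by image analysis.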
ALDH1A1 block: ALDH1A1 (human) enzyme inhibition; P00352; Purified ALDH1A1, NADH fluorescence, propionaldehyde substrate; Potency, µM (series often up to 75.3 µM), for inactives: top-dose activity, negative = inhibition, most hits filed as inhibitors; 220,000 compounds, 7.3% hits;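 note: potency is the fitted concentration of half-maximal effect; plate controls were no enzyme wells and a reference inhibitor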
* marks the source's active call; other numbers are inactive results; ? = inconclusive; nt = not tested or not shown; [ ] = another dose, or the depositor's remark. A selection: hits, their analogues and other compounds. The true share with any hit is near 11%. Unless noted, calls come from the whole dose curve; as a rule, active = well fitted inhibition curve with a large enough effect (not every such curve was filed as active); inconclusive = small, poorly fitted or top-dose-only effect, or another doubt; inactive = no such curve, though single readings can be large or run the other way. Unless noted, % is set by controls: 0 for no effect and ±100 for the full control effect.

SMILES	JMJD2E inh	HPGD block	PNC assembly inh	ALDH1A1 block
Cc1cc(/C=C(\C#N)C(=O)Nc2ccccc2)c(C)n1-c1ccc(C(=O)O)cc1	?	nt	nt	1µM*
Cc1ccc(-n2ncc3c(N4CCC(C(N)=O)CC4)ncnc32)c(C)c1	8%	-3%	-17	-2%
CC(C)c1ccc(CN(C)CC(O)c2ccccc2)cc1 (configuration not stated)	?	nt	nt	-14%
Cc1c(C(=O)NCc2cccnc2)oc2ccc(S(=O)(=O)N3CCCCCC3)cc12	3%	-10%	-5	-6%
CCCC(=O)Nc1ccc(Cl)c(NC(=O)c2cccc(OC)c2)c1	0%	nt	nt	2.8µM*
Cn1c(=O)c2c(nc(N/N=C\c3ccccc3C(=O)O)n2C)n(C)c1=O	nt	-3%	nt	10%[13.5 µM]
Cc1cc(Cl)ccc1OCCCC(=O)N1CCCCC1	0%	6.3µM*	-9	-14%
COc1cccc(C(=O)Nc2ccc(C3CC3(Cl)Cl)cc2)c1 (configuration not stated)	-9%	nt	nt	11µM*
Cn1nc(NC(=O)CC23CC4CC(CC(C4)C2)C3)c2c(F)cccc21	4%	nt	nt	nt
CC(C)OCCCNC(=O)C1CCN(S(=O)(=O)N2CCCC2)CC1	8%	nt	nt	-9%
O=C(N/N=C/c1ccc(O)cc1)c1ccc(NC(=O)c2ccccc2Br)cc1	-22%	14µM*	-17	?
CCC1=C2CC[C@H]3C(=O)N(CC(=O)OC)C(=O)[C@H]3[C@H]2[C@@]2(C)C(=NCC(=O)OC)OC(=O)N2C1=O	8%	-10%	nt	-5%
COc1ccc(-c2cc(C(=O)Nc3ccc(S(=O)(=O)Nc4onc(C)c4C)cc3)c3ccccc3n2)cc1	?	nt	nt	-7%
O=C(CCCCCNC(=S)Nc1ccccc1)C[N+](=O)[O-]	7%	nt	nt	3.5µM*
O=C(Cc1ccccc1)c1nc2ccccc2s1	9%	22µM*	-2	-1%
CN(C)Cc1ccccc1-c1cc(NC2CC2)ncn1	-9%	-7%	nt	-3%
COc1cc(CN2CCCCC2)cc2cc(C(=O)O)c(=O)oc12	nt	-7%	nt	2%[13.5 µM]
c1ccc2c(c1)OC(CCCN1CCCCC1)c1ccccc1S2 (configuration not stated)	3%	-8%	-100*	4%
Cc1ccccc1OCC(=O)Nc1ccc(C(N)=O)cc1	4%	-8%	-5	19%
CCOC(=O)CNC(=O)CSc1ncnc2c1cnn2-c1ccccc1	-5%	-8%	14	-2%
CC(C)NC(=O)CC(c1ccccc1)c1cc(Br)ccc1O (configuration not stated)	0%	25µM*	?	2%
O=C(Cn1cnc2c(nnn2Cc2ccccc2)c1=O)NCc1ccco1	0%	14µM*	?	3%
C[C@@H]1CC[C@@H]2C(=O)N3[C@@H](CC[C@@H](C)[C@@H]3c3ccc(-c4ccco4)cc3)C(=O)N2[C@H]1c1ccc(-c2ccco2)cc1	nt	nt	nt	-13%[13.5 µM]
COc1ccccc1CC1S/C(=N/N=C/c2ccco2)NC1=O (configuration not stated)	-3%	nt	nt	4%
O=C(CSc1ccc2nnc(CCNS(=O)(=O)c3ccccc3)n2n1)Nc1nc2ccccc2s1	?	-4%	-13	25µM*
SMILES	JMJD2E inh	HPGD block	PNC assembly inh	ALDH1A1 block
O=C(Cc1ccc(F)cc1)OCC(=O)c1cc2ccccc2o1	-25%	?	20	?
Cc1ccc(CNS(=O)(=O)c2ccc3c(c2)OCCO3)cc1	2%	-3%	-101*	-1%
CN1C(=O)/C(=C/c2coc3ccc(O)cc3c2=O)SC1=S	5%	nt	nt	10%
COC(=O)NC1CSCC1OC(=O)CN1C(=O)c2ccccc2C1=O (configuration not stated)	5%	-6%	-85*	2%
CCOc1cc(CNc2ccc(O)cc2)cc(Br)c1OCc1ccccc1F	?	-5%	?	28µM*
CC(C)(C)C(=O)OCOP(=O)(OCOC(=O)C(C)(C)C)C(C)(Oc1ccc(O)cc1)P(=O)(OCOC(=O)C(C)(C)C)OCOC(=O)C(C)(C)C	nt	-3%	nt	?
O=C(c1ccccc1)N1CCN(C(=O)C23CC4CC(CC(C4)C2)C3)CC1	?	-9%	-127*	25µM*
Cc1ccc(S(=O)(=O)NCCOCCNS(=O)(=O)c2ccc(C)cc2)cc1	0%	7%	-16	13µM*
NC1=NC(=O)CC(C(=O)NCc2ccccc2)S1 (configuration not stated)	-2%	-2%	-11	18µM*
Cc1ccc(C2(C)NC(=O)N(CC(=O)Nc3cccnc3Cl)C2=O)cc1 (configuration not stated)	?	nt	nt	3.2µM*
C[C@@H]1CN(Cc2nc(-c3cccs3)no2)C[C@H](C)O1	-7%	nt	nt	-5%
O=C(O)c1cccc(N2C(=O)c3ccc(Oc4ccc(Cl)cc4)cc3C2=O)c1	-2%	nt	nt	8%
Cn1cnc([N+](=O)[O-])c1Nc1ccc(O)cc1	-17%	nt	-23	25µM*
Cc1nc(C2CC(=O)OC23CCCCC3)cs1 (configuration not stated)	10%	-8%	-15	-9%
O=C(O)c1cc(N2C(=O)C3C4C=CC(C4)C3C2=O)ccc1N1CCOCC1 (configuration not stated)	4%	nt	nt	-4%
COc1ccc(OC)c(CCNC(=O)Cn2sc3nc(C)cc(C)c3c2=O)c1	28µM*	1.4µM*	-9	2.5µM*
Cc1[nH]c2ccccc2c1C(=O)COC(=O)c1ccc2c(=O)n3c(nc2c1)CCC3	5%	nt	nt	-5%
COc1cccc(Oc2ccc3nnc(C(F)(F)F)n3n2)c1	-8%	nt	nt	-3%
Cc1ccc(C)c(OCCCC(=O)Nc2ccccc2C(N)=O)c1	10%	nt	nt	24µM*
COc1cccc(/C=N/Nc2nc3ccccc3n3cnnc23)c1O	28µM*	-7%	-6	?
S=C(c1ccc(-c2cccc(Cl)c2)o1)N1CCCCC1	-7%	nt	nt	14µM*
O=C(Cn1cc(C(F)(F)F)ccc1=O)N/N=C/c1cccc(Cl)c1	21%	-9%	?	11%
CCOC(=O)N/N=C/c1ccc(OCCSc2ccc(Cl)cc2)c(OC)c1	-26%	-24%	-4	9%
CCc1cc2c(=O)c(-c3ccc4c(c3)OCCO4)c(C)oc2cc1OS(C)(=O)=O	5%	-22%	5	4.5µM*
N#Cc1c(NC(=O)C2CC=CCC2C(=O)O)sc2c1CCCCCC2 (configuration not stated)	7%	18µM*	?	?
Oc1ccccc1OCc1nc2ccccc2s1	2%	13µM*	15	-12%
O=C(Cn1cnc2c(nnn2Cc2ccc(F)cc2)c1=O)NCc1ccccc1	5%	nt	nt	nt
CCn1nnnc1NCc1ccc(N2CCCC2)cc1	-2%	-13%	21	35µM*
COc1ccccc1COn1c(=O)c(-c2ccco2)[n+]([O-])c2ccccc21	?	nt	nt	22µM*
Cc1ccc(/C=C/C(=O)OCC(=O)NC(C)C)o1	0%	nt	nt	3%
